In PubChem BioAssay (NCATS):
Results filed as inconclusive are left out. The source made the active and inactive calls. Calls come from the whole dose curve; as a rule, active = well fitted curve in the direction sought with a large enough effect; inconclusive = small, poorly fitted or top-dose-only effect, or another doubt; inactive = no such curve, though single readings can be large; an effect the other way counts as inactive or inconclusive.

Experiments:
[1] = target: Glutathione peroxidase 1 (Homo sapiens) (UniProt P07203); experiment: Primary qHTS Assay for Inhibitors of Recombinant Selenoprotein Glutathione Peroxidase 1 (GPX1) (AID 1845191); note: nearly all actives have a fitted effect of over 65% in size; note: potency is the fitted concentration of half-maximal effect; for activity, negative = inhibition: % is set by controls: 0 for no effect and ±100 for the full control effect
How it was run: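 NADPH consumption tracked by fluorescence at 340/450 nm between t=0 and t=15 min, room temperature. Final mix: 10 nM GPX1, 100 nM glutathione reductase, 1 mM GSH, 0.5 mM NADPH, 0.5 mM cumene hydroperoxide, 0.01% BSA; 30 min compound–enzyme preincubation.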

[2] = target: Phospholipid hydroperoxide glutathione peroxidase GPX4 (Homo sapiens) (UniProt P36969); experiment: Primary qHTS Assay for Inhibitors of Recombinant Selenoprotein Glutathione Peroxidase 4 (GPX4) (AID 1845192); note: nearly all actives have a fitted effect of over 65% in size; note: potency is the fitted concentration of half-maximal effect; for activity change, negative = inhibition: series mostly up to about 50 µM; % is set by controls: 0 for no effect and ±100 for the full control effect
How it was run: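 NADPH consumption followed by fluorescence at 340/450 nm, t=0 and after 15 min at room temperature. Reaction started with cumene hydroperoxide (0.5 mM final) after 30 min compound–GPX4 preincubation; final 200 nM GPX4, 100 nM GR, 1 mM GSH, 0.5 mM NADPH.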

[3] = target: Luciferin 4-monooxygenase (Photinus pyralis) (UniProt P08659); experiment: Primary firefly luciferase (FLuc) qHTS assay for identification of artifact compounds. (AID 1845220); note: nearly all actives have a fitted effect of over 60% in size;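 for activity change, negative = inhibition: series mostly up to about 54 µM; plate controls were DMSO vehicle for no effect and no enzyme for full effect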
How it was run: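 Cell-free, 1536-well qHTS. Buffer pH 7.6 with 0.01% Tween-20 and 0.05% BSA; 10 uM D-luciferin, 10 uM ATP; 10 nM P. pyralis luciferase; luminescence after 5 min.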

[4] = Primary fluorescence-based thiol-reactive (MSTI) qHTS assay for identification of artifact compounds. (AID 1845221);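 note: series mostly up to about 54 µM; thiol-reactive compounds lower the probe fluorescence signal; nearly all actives have a fitted effect of over 65% in size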
How it was run: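 First, 4 uM MSTI in 2% DMSO/PBS pH 7.4 was dispensed; next, compounds were added; then plates sat 1 h at room temperature without light. Finally, emission at 598 nm was recorded.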

[5] = system: Nanoluciferase (engineered Oplophorus gracilirostris luciferase); experiment: Primary Nanoluciferase (NLuc) qHTS assay for identification of artifact compounds. (AID 1845222);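 note: series mostly up to about 54 µM; 0% = DMSO and -100% = no enzyme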
How it was run: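 Compounds are pinned into diluted (1:55) conditioned medium of NLuc-expressing S16 cells and held 15 min at room temperature protected from light. Nano-Glo substrate follows, and luminescence is read 5 min later.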

[6] = Primary redox qHTS assay for identification of artifact compounds. (AID 1845223);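 note: 0% = DMSO and 100% = reference compound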
How it was run: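 Redox-cycling detection via DTT (250 uM final) oxidation coupled to Amplex Red (25 uM)/HRP (250 mU/mL) in HBSS. 15 min preincubation plus 30 min after DTT, room temperature. Ex/Em 525/598 nm; 4-parameter Hill fit against DMSO and 10 uM DA3003.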

Chain of Glutathione peroxidase 1 (Homo sapiens) (P07203 whole entry, looked up): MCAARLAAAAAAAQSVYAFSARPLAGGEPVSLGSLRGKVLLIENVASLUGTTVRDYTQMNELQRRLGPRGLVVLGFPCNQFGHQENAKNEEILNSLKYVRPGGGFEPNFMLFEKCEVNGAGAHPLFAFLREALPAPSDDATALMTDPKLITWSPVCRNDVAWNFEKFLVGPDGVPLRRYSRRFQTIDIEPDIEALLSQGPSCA
Chain of Phospholipid hydroperoxide glutathione peroxidase GPX4 (Homo sapiens) (P36969 whole entry, looked up): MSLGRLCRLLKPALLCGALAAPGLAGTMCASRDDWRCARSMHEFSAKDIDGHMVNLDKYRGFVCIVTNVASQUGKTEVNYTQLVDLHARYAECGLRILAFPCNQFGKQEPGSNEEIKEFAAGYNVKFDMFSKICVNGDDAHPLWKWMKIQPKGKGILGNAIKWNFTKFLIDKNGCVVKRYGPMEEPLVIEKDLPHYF

CC(C)(C)C1CCN(C(=O)n2ncc(C(O)(c3ccccc3)c3ccccc3)n2)CC1
inactive: Potency [1] | Potency [2] | Potency [3] | Potency [4] | Potency [5] | Potency [6]

CCNC(=O)N1CCCN(c2ccc(C(=O)NCCc3ccc(Cl)cc3Cl)cc2NC(=O)c2cccc(Cl)c2)CC1
inactive: Potency [1] | Potency [2] | Potency [3] | Potency [4] | Potency [5] | Potency [6]

CC(C)c1ccccc1OC(=O)NCCc1ccc2ccccc2c1
inactive: Potency [1] | Potency [2] | Potency [3] | Potency [4] | Potency [5] | Potency [6]

Cn1cc(-c2ccc(F)c(C(F)(F)F)c2)nc1C1CCN(c2ncnc3[nH]ncc23)CC1
inactive: Potency [1] | Potency [2] | Potency [3] | Potency [4] | Potency [5] | Potency [6]

CCC(C)(OC(C)=O)C(=O)O[C@H]1[C@H](OC(C)=O)[C@]2(CO)[C@H](O)[C@H](O)[C@]3(C)C(=CCC4[C@@]5(C)CC[C@H](O[C@@H]6O[C@H](C(=O)O)[C@@H](O)[C@H](O[C@@H]7OC[C@H](O)[C@H](O[C@@H]8OC[C@H](O)[C@H](O)[C@H]8O)[C@H]7O)[C@H]6O[C@@H]6O[C@H](CO)[C@@H](O)[C@H](O)[C@H]6O)C(C)(C)C5CC[C@]43C)[C@@H]2CC1(C)C (stereo not given in full)
inactive: activity, negative = inhibition [1] -12.6% [at 9.52 µM] | activity change, negative = inhibition [2] -15.3% [at 9.73 µM] | activity change, negative = inhibition [3] -11% [at 11.6 µM] | activity change, negative = thiol reactive [4] 202% [at 11.5 µM] | activity, negative = inhibition [5] -1.71% [at 11.6 µM] | redox activity (% of DA3003) [6] 22% [at 11.5 µM]

O=C(CCl)Nc1cccc(NC2=NS(=O)(=O)c3ccccc32)c1
inactive: Potency [1] | Potency [2] | Potency [3] | Potency [4] | Potency [5] | Potency [6]

O=c1[nH]c2ccc(C#CCN3CCC(Cc4ccccc4)CC3)cc2[nH]1
inactive: Potency [1] | Potency [2] | Potency [3] | Potency [4] | Potency [5] | Potency [6]

Cc1ccc(S(=O)(=O)NCc2ccc(C(=O)NCCN(Cc3ccccc3)C(C)C)cc2)cc1
inactive: Potency [1] | Potency [2] | Potency [3] | Potency [4] | Potency [5] | Potency [6]

Cc1ccc(OC[C@H](O)[C@H](C)NC(C)C)c2c1CCC2
inactive: Potency [1] | Potency [2] | Potency [3] | Potency [4] | Potency [5] | Potency [6]

Cc1cc(Nc2nc(-c3ccccc3)nc3ccccc23)n[nH]1
inactive: Potency [1] | Potency [2] | Potency [3] | Potency [4] | Potency [5] | Potency [6]

CCOC(=O)C1=Cc2ccc(C(F)(F)C(F)(F)F)cc2N=C(N)C1
inactive: Potency [1] | Potency [2] | Potency [3] | Potency [4] | Potency [5] | Potency [6]

Cc1ccc(NC(=O)N2CCN(c3nc(N)nc4sc(-c5cccnc5)nc34)CC2)cc1
active: Potency [1] 14.3 µM | Potency [2] 2.55 µM
inactive: Potency [3] | Potency [4] | Potency [5] | Potency [6]

Cc1csc(N(C(=O)CSc2ccc(-c3ccccc3)nn2)C2CC2)n1
inactive: Potency [2] | Potency [3] | Potency [4] | Potency [5] | Potency [6]
active: Potency [1] 20.2 µM

CC(C)c1noc(C2CCN(c3ncnc(Nc4ccc(S(C)(=O)=O)cc4F)c3[N+](=O)[O-])CC2)n1
inactive: Potency [1] | Potency [2] | Potency [3] | Potency [4] | Potency [5] | Potency [6]

C/C=C(\C)C(=O)O[C@H]1C=CC(=O)O[C@H]1/C=C/[C@@H](O)[C@H](C)O
inactive: Potency [1] | Potency [2] | Potency [3] | Potency [4] | Potency [5] | Potency [6]

COc1ccc2nc(-c3cc(OC)c(OC)c(OC)c3)cc(C(=O)NCC(=O)Nc3ccc(C(C)=O)cc3)c2c1
inactive: Potency [1] | Potency [2] | Potency [3] | Potency [4] | Potency [5] | Potency [6]

CC(O)(C(=O)C1CC1(CO)COC1OC(CO)C(O)C(O)C1O)C1C(O)CC2C3CC=C4CC(O)CC(O)C4(C)C3C(O)CC21C (stereo not given)
inactive: Potency [1] | Potency [2] | Potency [3] | Potency [4] | Potency [5] | Potency [6]

Cc1cc(C)nc(SCC(=O)Nc2ncc(Cc3cccc4ccccc34)s2)n1
inactive: Potency [1] | Potency [2] | Potency [3] | Potency [4] | Potency [5] | Potency [6]

CC(F)(F)CN1CCOc2c(nn(-c3ccccc3Cl)c2-c2ccc(Cl)cc2)C1=O
inactive: Potency [1] | Potency [2] | Potency [3] | Potency [4] | Potency [6]

O=C1Nc2ccccc2-c2nc3ccccc3c(=O)n2-c2c(O)cccc21
inactive: Potency [1] | Potency [2] | Potency [3] | Potency [5]

COc1cc(CCC2=NN=C(NC(=O)c3ccc(N4C[C@@H](C)N[C@@H](C)C4)cc3)C2)cc(OC)c1
inactive: Potency [1] | Potency [2] | Potency [3] | Potency [4] | Potency [6]

COc1cc2c(cc1OCCCN1CCCC1)N=C(N)C21CCC1
inactive: Potency [1] | Potency [2] | Potency [3] | Potency [5]

N#Cc1ccc2ncnc(NCCc3ccccc3)c2c1
inactive: Potency [1] | Potency [2] | Potency [3] | Potency [5]
